Assay results published in PubChem BioAssay AID1159580 (chemical genetic matrix, 2015).
Where “and” joins values, the source holds several entries; their conditions need not be identical. Equal entries are not always repeated. Out of some 5,500 compounds screened, about 2,000 (36%) were called active. Not shown: some 18% with an inconclusive outcome. Rule as the data show it: active = normalized growth mostly below about 0.91 (no sharp cut-off); inconclusive = no clear call, values can overlap the other calls; inactive = mostly above about 0.92. This is one part of the list.

Experiment: chemical genetic growth profiling, strain panel (AID 1159580);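 also: tested at 20 µM; growth read once vehicle control cultures reached saturation at 30 °C; 1 = growth at the plate median or of vehicle wells; lower values mean less growth of the strain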
Conditions: S. cerevisiae deletion strains, growth OD

Measured: normalized growth

O=C(NCc1ccc(F)c(Cl)c1)Nc1csc([N+](=O)[O-])c1
inactive: locus YAR019C, strain CDC15, active compounds read low 0.984 | locus YBL105C, strain PKC1, active compounds read low 0.979 | locus YBR135W, strain CKS1, active compounds read low 0.987 | locus YBR136W, strain MEC1, active compounds read low 0.965 | locus YBR160W, strain CDC28, active compounds read low 0.981 | locus YDL017W, strain CDC7, active compounds read low 0.981 | locus YDL028C, strain MPS1, active compounds read low 0.98 | locus YDL101C, strain DUN1, active compounds read low 0.984 | locus YDL108W, strain KIN28, active compounds read low 0.975 | locus YDL132W, strain cdc53, active compounds read low 0.989 | locus YDL214C, strain PRR2, active compounds read low 0.975 | locus YDR052C, strain DBF4, active compounds read low 0.985 | locus YDR054C, strain cdc34, active compounds read low 0.989 | locus YDR226W, strain ADK1, active compounds read low 0.986 | locus YDR477W, strain SNF1, active compounds read low 0.977 | locus YER123W, strain YCK3, active compounds read low 0.917 | locus YER133W, strain GLC7, active compounds read low 0.965 | locus YFL009W, strain cdc4, active compounds read low 0.989 | locus YFL029C, strain CAK1, active compounds read low 0.967 | locus YFR003C, strain YPI1, active compounds read low 0.984 | locus YFR019W, strain FAB1, active compounds read low 0.951 | locus YFR028C, strain CDC14, active compounds read low 0.977 | locus YGR040W, strain KSS1, active compounds read low 0.976 | locus YGR052W, strain FMP48, active compounds read low 1.02 | locus YGR092W, strain DBF2, active compounds read low 0.96 | locus YHR030C, strain SLT2, active compounds read low 0.906 | locus YHR079C, strain IRE1, active compounds read low 0.958 | locus YHR082C, strain KSP1, active compounds read low 0.99 | locus YHR205W, strain SCH9, active compounds read low 0.932 | locus YIL147C, strain SLN1, active compounds read low 0.983 | locus YJL095W, strain BCK1, active compounds read low 0.963 | locus YJL128C, strain PBS2, active compounds read low 0.957 | locus YJL157C, strain FAR1, active compounds read low 0.987 | locus YJR016C, strain ILV3, active compounds read low 0.99 | locus YJR066W, strain TOR1 (second series), active compounds read low 0.952 | locus YJR066W, strain TOR1, active compounds read low 0.987 | locus YKL048C, strain ELM1, active compounds read low 0.98 | locus YKL067W, strain YNK1, active compounds read low 0.973 | locus YKL101W, strain HSL1, active compounds read low 0.947 | locus YKL193C, strain SDS22, active compounds read low 0.987 | locus YKL203C, strain TOR2, active compounds read low 1.03 | locus YLR113W, strain HOG1, active compounds read low 0.922 | locus YLR133W, strain CKI1, active compounds read low 0.962 | locus YLR403W, strain SFP1, active compounds read low 0.948 | locus YML070W, strain DAK1, active compounds read low 0.938 | locus YMR001C, strain CDC5, active compounds read low 0.99 | locus YMR205C, strain PFK2 (second series), active compounds read low 0.962 | locus YMR277W, strain FCP1, active compounds read low 0.991 | locus YNL006W, strain LST8, active compounds read low 0.993 | locus YNL020C, strain ARK1, active compounds read low 0.972 | locus YNL161W, strain CBK1, active compounds read low 0.983 | locus YNL183C, strain NPR1, active compounds read low 0.957 | locus YNL207W, strain RIO2, active compounds read low 0.981 | locus YNL222W, strain SSU72, active compounds read low 0.988 | locus YNL307C, strain MCK1 (second series), active compounds read low 0.973 | locus YOL078W, strain AVO1, active compounds read low 0.983 | locus YOL136C, strain PFK27, active compounds read low 0.942 | locus YOR061W, strain CKA2, active compounds read low 0.966 | locus YOR119C, strain RIO1, active compounds read low 1.01 | locus YOR231W, strain MKK1, active compounds read low 0.939 | locus YOR329C, strain SCD5, active compounds read low 0.981 | locus YPL031C, strain PHO85, active compounds read low 0.983 | locus YPL153C, strain RAD53, active compounds read low 0.969 | locus YPL204W, strain HRR25, active compounds read low 0.981 | locus YPL209C, strain IPL1, active compounds read low 0.981 | locus YPL256C, strain CLN2, active compounds read low 0.916 | locus YPR025C, strain CCL1, active compounds read low 0.989 | locus YPR106W, strain ISR1, active compounds read low 0.978 | locus YPR111W, strain DBF20, active compounds read low 0.977 | strain NNK1, active compounds read low 0.99 | strain TSCII, active compounds read low 0.981

c1ccc(C2CN3CCSC3=N2)cc1 (configuration not stated)
inactive: locus YAL040C, strain CLN3, active compounds read low 0.985 and 1 | locus YCL061C, strain MRC1 (second series), active compounds read low 0.997 and 1.02 | locus YDR363W, strain ESC2, active compounds read low 1.02 and 1.04 | locus YER002W, strain NOP16, active compounds read low 0.991 and 1.03 | locus YGR078C, strain PAC10, active compounds read low 1 | locus YGR229C, strain SMI1, active compounds read low 1.04 | locus YJR075W, strain HOC1, active compounds read low 1.04 and 1.01 | locus YMR263W, strain SAP30, active compounds read low 1.01 | locus YMR307W, strain GAS1, active compounds read low 1.02 and 1 | locus YNL153C, strain GIM3, active compounds read low 1.02 | locus YNL175C, strain NOP13, active compounds read low 0.984 and 1 | locus YNL197C, strain WHI3, active compounds read low 0.977 and 1.01 | locus YNL224C, strain SQS1, active compounds read low 0.999 and 1.01 | locus YNL322C, strain KRE1, active compounds read low 1.02 | locus YOR083W, strain WHI5 (second series), active compounds read low 0.983 and 1.03 | locus YPL055C, strain LGE1, active compounds read low 1.05
